# Bioassay records deposited in PubChem by Paczesny and Yang Labs, IUPUI and University of Michigan.
# ST2 inh = IL1RL1 inhibition; AlphaLISA ST2-Fc/biotin-IL-33 interaction, 1 h; inhibition, % for hits at 17 µM; 78,000 compounds, 2.3% hits; AID 1259354; in the data active = inhibition above about 30%
# * = called active by the depositor; i = inactive; ! = not confirmed by another sample. This is one part of a sample in which hits are shown more often than they occur.
SMILES,ST2 inh
O=C(NC1CCCCCC1)c1ccccc1[N+](=O)[O-],i
Cc1ccsc1[C@@H]1CCN(Cc2sc(N)nc2Cl)C[C@H]1O,i
N#Cc1c2c(c(NCCCO)n3c1nc1ccccc13)CCC2,31%*
Cc1cc[n+](C2C(c3ccc([N+](=O)[O-])cc3)C(C#N)=C([S-])NC2(O)C2CC2)cc1 (stereo not drawn),59%*
CCC(c1ccccc1)c1nc(-c2cccc([N+](=O)[O-])c2)no1 (stereo not drawn),30%*
Cc1ccc(CNC(=O)CN2CCN(Cc3ccc(Cl)cc3)S2(=O)=O)cc1,i
CCC(=O)N1c2ccc(S(=O)(=O)NC(C)CC)cc2CC1C (stereo not drawn),i
O=C(NCc1ccccc1)Nc1ccc(Cl)cc1,30%*
CCc1ccc(CN(C)C2CCN(C)CC2)cc1,i
O=C(O)c1cccc(N=Cc2cccc([N+](=O)[O-])c2O)c1,i
Cc1ccc(C2C(C#N)=C(N)OC3=C2C(=O)CCC3)o1 (stereo not drawn),i
O=C(CCc1c[nH]c2ccccc12)N1CC(=O)N(C2CCCCC2)CC(OCc2ccncc2)C1 (stereo not drawn),i
C=C(C)c1ccccc1NC(=O)CN1C(=O)c2ccccc2S1(=O)=O,i
Cc1nc2c(c(NC[C@H]3CCc4ccccc4O3)n1)CNC2,i
CC(Cc1ccccc1)Nc1ncnc2c1sc1nc3c(cc12)COC(C)(C)C3 (stereo not drawn),i
CC12C(=O)N(c3cc(Cl)ccc3O)C(=O)C1C1C=CC2C1 (stereo not drawn),i
COC1(C#CC(=O)c2ccc([N+](=O)[O-])cc2)CCCCC1,61%*
Cc1ccc(Cl)cc1N1C(=O)c2c(C)nc3ccccc3c2C1=O,31%*
CCOc1ccc(NC(=O)Cc2ccccc2)cc1,i
CC(=O)N1/C(=C/c2ccncc2)C(=O)c2ccccc21,39%*
Cc1ccc(C2(O)CCN(C(=O)COc3ncnc4ccccc34)CC2)nc1,i
CCSc1nc2c(c(=O)[nH]1)C(c1ccc(OCc3ccccc3)cc1)C1=C(CCCC1=O)N2 (stereo not drawn),i
COc1ccc(Nc2cc(C)nc3c(C)c(C)ccc23)cc1,i
O=C(NC(Nc1ccc(C(F)(F)F)cc1Cl)C(Cl)(Cl)Cl)c1cccnc1 (stereo not drawn),63%*
CCOc1ccccc1N1CCN(Cc2ccc([N+](=O)[O-])cc2)CC1,i
SMILES,ST2 inh
O=C(NCc1ccccc1)c1cccc(Cl)c1Cl,i
CC1=NN(c2ccc(Cl)c(C(=O)O)c2)C(=O)/C1=C\c1ccc(-c2cccc([N+](=O)[O-])c2)o1,i
O=c1cc2oc3cc(O)c(O)cc3c(-c3ccccc3)c-2cc1O,36%*
CC(=O)c1ccc(NC(=O)O[C@@H]2CO[C@H]3[C@@H]2OC[C@@H]3n2nnnc2Sc2ccccc2)cc1,i
O=S(=O)(c1ccccc1)c1nc(-c2ccccc2F)oc1N1CCCCC1,32%*
O=S(=O)(c1cccc(Cl)c1Cl)N1CCOCC1,i
COc1ccc(OCc2nc(C#N)c(N3CCC(C(N)=O)CC3)o2)cc1,i
O[C@H]1C[C@@H]2CN(c3nccc(CCC(F)(F)F)n3)C[C@@H]2C[C@@H]1O,i
Cc1cc(C(=O)Nc2ccc(Br)c(C(F)(F)F)c2)ccc1[N+](=O)[O-],i
CN(C)c1ccc(/C=C/c2nc(=O)c3ccccc3o2)cc1,55%*
O=C1c2ccccc2C(=O)C1c1ccccn1,i
O=[N+]([O-])c1cc2c(cc1C=Nc1ccc(O)c(-c3nc4ccccc4o3)c1)OCO2,35%*
CN(C)c1ccc(/C=C2/C(=O)c3ccc(C(=O)O)cc3C2=O)cc1,i
COc1cc(CC(=O)O)c(C(=O)O)cc1OC,i
CCOc1ccc(C(=O)Nc2ccc3oc(-c4ccncc4)nc3c2)cc1[N+](=O)[O-],i
Cc1c(Cc2ccccc2)c(NCCCO)n2c(nc3ccccc32)c1C#N,i
CC(=O)N1CCCN(C(=O)CC2C(=O)NCCN2CC2CCCCC2)CC1 (stereo not drawn),i
CC1(C)CC(=O)C(C(C2=C(O)CC(C)(C)CC2=O)c2cccc(O)c2)C(=O)C1 (stereo not drawn),i
Cc1ccc2[nH]c3c(c2c1)CN(C(=O)C1CCCN(CC(N)=O)C1)CC3 (stereo not drawn),i
CC1CC(C)CN(C(=O)c2ccc([N+](=O)[O-])cc2)C1 (stereo not drawn),i
CC1CCCCC1NS(=O)(=O)c1ccc2[nH]c(=O)c(=O)[nH]c2c1 (stereo not drawn),i
CNc1nc(C(=O)N2CCC3(CCCN(C)CC3)CC2)cs1,i
CC(C)OCCCNC(=O)c1cc2cc3ccc(Cl)cc3nc2o1,i
CC(C)c1ccc(/C=C2\Sc3ccccc3C2=O)cc1[N+](=O)[O-],i
O=C1NC(=Nc2ccccc2)SC1Cc1ccccc1 (stereo not drawn),i
Cc1ccc(C2(O)CCN(C(=O)c3cc4sccc4[nH]3)CC2)nc1,i
O=C(c1ccc(Cl)cc1[N+](=O)[O-])N1CCN(c2ccccc2F)CC1,i
COc1ccc(N=Cc2c(C)c(Cl)c(C)c([N+](=O)[O-])c2O)cc1OC,i
